This test deals with Caenorhabditis elegans N2 (wild type). The test can be described thus: animals with crystals or spheres in anterior pharynx; higher = more object (crystal/sphere) accumulation. Particulars: 30 µM; 48 h; genotype: wild type N2; stage: L1 start. How it is done: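 Synchronized wild-type (N2) C. elegans L1 larvae (50 per well) were incubated in liquid NGM with E. coli HB101 and 30 uM of each wactive for 48 h. Live worms were scored by DIC and polarized-light microscopy for birefringent crystals or non-birefringent spheres in the anterior pharynx. At least 3 biological replicates were run with at least 20 worms each; the value is the mean % of animals carrying objects.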
The compound `Fc1ccc(N2CCN(Cc3cccc(Br)c3)CC2)cc1` [wact-30] showed an animals of 0%. `CCOc1ccc(/C=C/[N+](=O)[O-])cc1` [wact-385] showed an animals of 0%.
